# From PubChem BioAssay (EPA / NIEHS)
# Inconclusive results are not listed. Active and inactive are the calls of the source. Rule for the calls, unless noted: active = hit-call score of the fitted dose curve at least 0.9, where 1 is the maximum; inactive = score below 0.9.
# Legend:
# [1] = CCTE_Shafer_MEA_acute_spike_number: CCTE's Neural Acute Assay for Total Number of Spikes, Shafer Lab (AID 2284008);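 for AC50: curve fitted for decrease in spike count so AC50 reflects inhibitors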
# In short: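 Primary rat cortical neurons on 16-electrode MEA wells; on DIV 13 or 15, 40-min baseline then 40-min recording with compound (0.03-40 uM) at 37 C. Spikes detected at 8x rms noise; percent change versus baseline, DMSO as negative control.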
# [2] = CCTE_Shafer_MEA_acute_firing_rate_mean: CCTE's Neural Acute Assay for Mean Firing Rate, Shafer Lab (AID 2284009);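 note: analyzed for loss of signal so actives lower firing rate relative to DMSO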
# In short: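 Rat cortical neuron cultures matured to DIV 13 or 15, equilibrated 20 min at 37 C, then recorded 40 min for baseline. Compound (0.03-40 uM) added and a further 40 min recorded; percent change in mean firing rate calculated per well.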
# [3] = CCTE_Harrill_HTTr_Viability_MCF7: CCTE's 6-hour Cell Viability Assessment for the High-Throughput Transcriptomics (HTTr) Platform, in MCF-7 cells cultured in DMEM + 10% fetal bovine serum, Harrill Lab (AID 2284010)
# In short: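 Eight-point concentration series, six-hour exposure. Propidium iodide exclusion imaged to assess membrane integrity as a cytotoxicity readout; bidirectional fitting was done with DMSO as negative control and activity baseline.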
# [4] = CCTE_Shafer_MEA_acute_burst_number: CCTE's Neural Acute Assay for Single-Electrode Bursts, Shafer Lab (AID 2284013)
# In short: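 Percent change in single-electrode burst number per well, from 40-min recordings taken before and after adding compound (0.03-40 uM) to primary rat cortical neurons on MEA plates at DIV 13 or 15, 37 C.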
# [5] = CCTE_Shafer_MEA_acute_per_burst_spike_number_mean: CCTE's Neural Acute Assay for Average Number of Spikes Per Burst, Shafer Lab (AID 2284015);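 note: hits are decreases in mean spikes per burst versus baseline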
# In short: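 We recorded spontaneous network firing of rat cortical neurons for 40 min before and 40 min during exposure to compound at 0.03-40 uM, at 37 C. Spikes were detected adaptively at 8x rms noise, and the change in average spikes per burst was fitted against DMSO.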
# [6] = CCTE_Shafer_MEA_acute_interburst_interval_mean: CCTE's Neural Acute Assay for Mean Interburst Interval, Shafer Lab (AID 2284016);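 note: percent change of mean interburst interval versus each well's own pre-dose baseline; curves fitted for decrease in interburst interval relative to DMSO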
# In short: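 MEA recording of spontaneous network bursting in primary rat cortical cultures; mean interburst interval was compared before and after a 40-min compound exposure (0.03-40 uM) and expressed as percent change, relative to DMSO.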
# [7] = CCTE_Shafer_MEA_acute_burst_percentage_mean: CCTE's Neural Acute Assay for Percentage of Spikes in a Burst, Shafer Lab (AID 2284017);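 for AC50: curve fitted for loss of signal so potency reflects decreased burst percentage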
# In short: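 Compounds were tested at 0.03-40 uM on primary rat cortical neuron networks grown over microelectrodes, with at least three wells per compound. Spontaneous firing was recorded for 40 min before and 40 min after dosing, and the change in burst percentage was computed per well.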
# [8] = CCTE_Shafer_MEA_acute_burst_percentage_std: CCTE's Neural Acute Assay for Standard Deviation of Burst Percentage, Shafer Lab (AID 2284018);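 note: fitted in the negative direction so actives lower burst percentage SD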
# In short: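 Rat primary cortical neurons on 48-well MEAs, DIV 13 or 15, 37 C. 40-min baseline then 40-min recording with compound (0.03-40 uM); well-level SD of per-electrode burst spike percentage, expressed as percent change from baseline.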
# [9] = CCTE_Harrill_HTTr_Apoptosis_MCF7: CCTE's 6-hour Apoptosis Assessment for the High-Throughput Transcriptomics (HTTr) Platform, in MCF-7 cells cultured in DMEM + 10% fetal bovine serum, Harrill Lab (AID 2284011)
# In short: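 MCF-7 cells in DMEM + 10% fetal bovine serum were exposed to chemicals for 6 hours over an eight-point dilution series. Caspase-3/7 activation was imaged by high content imaging with CellEvent Caspase 3/7 Green; bidirectional fitting used DMSO as baseline.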
# [10] = CCTE_Harrill_HTTr_CellCount_MCF7: CCTE's Cell Proliferation Assessment for the High-Throughput Transcriptomics (HTTr) Platform, Harrill Lab (AID 2284012; active = hit-call score of the fitted dose curve at least 0.9, where 1 is the maximum;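 note: count of Hoechst-stained nuclei per well by high-content imaging in MCF-7 cells; cells exposed to compound for six hours; intended direction is loss of nuclei count meaning fewer cells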)
# In short: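 For this full-screen endpoint, MCF-7 cultures received eight compound dilutions for six hours. Well nuclei counts from Hoechst imaging were analyzed relative to DMSO.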
structure (smiles),measurement,setting,value
O=C(Oc1ccc(Br)cc1)N1CCN2CCC1CC2,outcome,[1],inactive
same,outcome,[2],inactive
same,outcome,[3],inactive
same,outcome,[4],inactive
same,outcome,[5],inactive
same,outcome,[6],inactive
same,outcome,[7],inactive
same,outcome,[8],inactive
O=C(N[C@H](c1ccccc1)[C@@H]1CN2CCC1CC2)c1c(Cl)ccc(C(F)(F)F)c1Cl,AC50,[1],1.55 µM (active)
same,AC50,[2],1.55 µM (active)
same,outcome,[3],inactive
same,AC50,[4],1.68 µM (active)
same,outcome,[5],inactive
same,outcome,[6],inactive
same,outcome,[7],inactive
same,outcome,[8],inactive
CC(C)COC(=O)c1ccccc1C(=O)OCC(C)C,AC50,[1],7.13 µM (active)
same,AC50,[2],7.16 µM (active)
same,outcome,[3],inactive
same,outcome,[9],inactive
same,outcome,[10],inactive
same,outcome,[4],inactive
same,AC50,[5],6.45 µM (active)
same,outcome,[6],inactive
same,AC50,[7],9.02 µM (active)
same,outcome,[8],inactive
O=P(OCCCl)(OCCCl)OCCCl,outcome,[1],inactive
same,outcome,[2],inactive
same,outcome,[3],inactive
same,outcome,[9],inactive
same,outcome,[4],inactive
same,outcome,[5],inactive
same,outcome,[6],inactive
same,outcome,[7],inactive
same,outcome,[8],inactive
Nc1ccc(Cl)cc1N,outcome,[3],inactive
CC(C)(C)C(O)(CCc1ccc(Cl)cc1)Cn1cncn1 (stereo not given),AC50,[1],3.76 µM (active)
same,AC50,[2],3.75 µM (active)
same,outcome,[3],inactive
same,AC50,[4],3.5 µM (active)
same,outcome,[5],inactive
same,AC50,[6],5.9 µM (active)
same,outcome,[7],inactive
same,outcome,[8],inactive
Clc1ccccc1Cl,outcome,[3],inactive
Nc1ccc([N+](=O)[O-])cc1,outcome,[3],inactive
O=[N+]([O-])C(Br)(CO)CO,AC50,[1],33.6 µM (active)
same,AC50,[2],33.9 µM (active)
same,outcome,[3],inactive
same,outcome,[4],inactive
same,AC50,[5],20 µM (active)
same,outcome,[6],inactive
same,AC50,[7],30.2 µM (active)
same,outcome,[8],inactive
COc1cc(C=O)cc2c1[C@H](COC(N)=O)[C@]1(OC(C)=O)ON2C[C@H]2[C@@H]1N2C(C)=O,outcome,[3],inactive
Clc1ccc(C(c2ccc(Cl)cc2)C(Cl)(Cl)Cl)cc1,outcome,[1],inactive
same,outcome,[2],inactive
same,outcome,[3],inactive
same,outcome,[9],inactive
same,outcome,[4],inactive
same,outcome,[5],inactive
same,outcome,[6],inactive
same,AC50,[7],11.4 µM (active)
same,AC50,[8],5.34 µM (active)
C[N+](C)(C)CC1CO1 (stereo not given),outcome,[1],inactive
same,outcome,[2],inactive
same,outcome,[3],inactive
same,outcome,[9],inactive
same,outcome,[4],inactive
same,outcome,[5],inactive
same,outcome,[6],inactive
same,outcome,[7],inactive
same,outcome,[8],inactive
CCN(CC)CCO,outcome,[1],inactive
same,outcome,[2],inactive
same,outcome,[3],inactive
same,outcome,[4],inactive
same,outcome,[5],inactive
same,outcome,[6],inactive
same,outcome,[7],inactive
same,outcome,[8],inactive
CC(O)CCO (stereo not given),outcome,[3],inactive
Cc1cc(N=Nc2ccccc2C)ccc1N,outcome,[1],inactive
same,outcome,[2],inactive
same,outcome,[3],inactive
same,outcome,[4],inactive
same,AC50,[5],20 µM (active)
same,outcome,[6],inactive
same,AC50,[7],26.6 µM (active)
same,AC50,[8],28.9 µM (active)
Cn1cc(-c2ccccc2)c(=O)c(-c2cccc(C(F)(F)F)c2)c1,outcome,[3],inactive
c1ccc(C2CO2)cc1 (stereo not given),outcome,[3],inactive
same,outcome,[9],inactive
CNC(=O)Oc1cccc2c1OC(C)(C)C2,outcome,[3],inactive
C1=Cc2cccc3cccc1c23,outcome,[3],inactive
same,outcome,[10],inactive
OCCOCCO,outcome,[3],inactive
same,outcome,[9],inactive
same,outcome,[10],inactive
Cc1ccc(N)cc1,outcome,[3],inactive
c1ccc2c(c1)oc1ccccc12,outcome,[3],inactive
same,outcome,[9],inactive
CCNS(=O)(=O)C(F)(F)C(F)(F)C(F)(F)C(F)(F)C(F)(F)C(F)(F)C(F)(F)C(F)(F)F,outcome,[3],inactive
CC(C)N(Cc1ccccc1)C(=O)C(C)(C)C,outcome,[3],inactive
O=C(Nc1ccccc1)c1ccccc1I,outcome,[3],inactive
same,outcome,[9],inactive
Oc1ccc2ccc3cccc4ccc1c2c34,outcome,[3],inactive
same,AC50,[9],48.2 µM (active)
c1ccc2c(c1)-c1cccc3cccc-2c13,outcome,[3],inactive
same,outcome,[9],inactive
COC(=O)c1ccccc1N,outcome,[3],inactive
Nc1ccc(Oc2ccc(N)cc2)cc1,outcome,[3],inactive
same,outcome,[9],inactive
CCOC(=O)[C@]1(c2ccccc2)Oc2ccccc2[C@@H]1N,outcome,[3],inactive
CN(C)C(=O)Nc1ccc(Cl)cc1,outcome,[3],inactive
same,outcome,[9],inactive
O=C1CCCO1,outcome,[3],inactive
same,outcome,[9],inactive
same,outcome,[10],inactive
CO[C@@H]1[C@H](OC(=O)NC(=O)CCl)CC[C@]2(CO2)[C@H]1[C@@]1(C)O[C@@H]1CC=C(C)C,outcome,[3],inactive
same,outcome,[9],inactive
Brc1ccc(Oc2ccccc2)cc1,outcome,[3],inactive
same,outcome,[9],inactive
N#CC(Br)(Br)C(N)=O,outcome,[3],inactive
same,outcome,[9],inactive
same,outcome,[10],inactive
C=CCc1ccc2c(c1)OCO2,outcome,[3],inactive
same,outcome,[9],inactive
CS(=O)(=O)NC(=O)c1cc(Oc2ccc(C(F)(F)F)cc2Cl)ccc1[N+](=O)[O-],outcome,[3],inactive
same,outcome,[9],inactive
Cc1ccc(N=C=O)cc1N=C=O,outcome,[3],inactive
Nc1ccc(Cc2ccc(N)cc2)cc1,outcome,[3],inactive
Cc1cccc(N)c1N,outcome,[3],inactive
same,outcome,[9],inactive
Cc1ccc([N+](=O)[O-])cc1,outcome,[3],inactive
Clc1ccc(Cl)c(Cl)c1,outcome,[3],inactive
same,outcome,[9],inactive
OCCCl,outcome,[3],inactive
same,outcome,[9],inactive
COP(=S)(OC)SCN1C(=O)c2ccccc2C1=O,outcome,[3],inactive
same,outcome,[9],inactive
CCOc1cccc(C2(N3CCN(c4ccccc4)CC3)CCC(C)CC2)c1 (stereo not given),outcome,[3],inactive
same,outcome,[9],inactive
CN(C)[C@@H]1C(=O)C(C(N)=O)=C(O)[C@@]2(O)C(=O)C3=C(O)c4c(O)cccc4[C@@](C)(O)[C@H]3C[C@@H]12,outcome,[3],inactive
CCCCCCCCCCCCCN1CC(C)OC(C)C1 (stereo not given),outcome,[3],inactive
same,outcome,[9],inactive
same,outcome,[10],inactive
[O-][Cl+]O,outcome,[3],inactive
Nc1cc(Cl)cc(C(=O)O)c1Cl,outcome,[3],inactive
same,outcome,[9],inactive
CCC12COCN1COC2,outcome,[3],inactive
same,outcome,[10],inactive
Nc1ccc(N=Nc2ccccc2)cc1,outcome,[3],inactive
same,outcome,[9],inactive
CN(C)c1ccccc1,outcome,[3],inactive
same,outcome,[9],inactive
CCCCCCCCOC(=O)c1ccc(C(=O)OCCCCCCCC)c(C(=O)OCCCCCCCC)c1,outcome,[3],inactive
same,outcome,[10],inactive
CC(C)(C)OOC(C)(C)CCC(C)(C)OOC(C)(C)C,outcome,[3],inactive
same,outcome,[9],inactive
